Hits are enriched below; roughly 4.2% of the tested compounds scored in any of these assays.
Mito fusion act – inhibitors of mitochondrial division or activators of mitochondrial fusion | S. cerevisiae fusion-defective mutant growth rescue, CellTiterGlo 48 h | Potency, µM (titrated, usually from 46.1 µM), for inactives: at the top dose growth rescue (activation), most hits filed as activators | actives 0.23% (n = 320,000); note: % of control where 0% means no effect; nearly all actives have a fitted effect of over 45% in size
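Compounds are tested for their ability to restore growth of mitochondrial fusion-defective yeast strains at non-permissive 37C in YPEG medium over 48 hours. Viability is quantified by luciferase luminescence.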
MCF10A rerep – DNA re-replication induction in MCF 10a cells | MCF 10A DNA re-replication, Hoechst nuclear intensity, 48 h | Potency, µM (highest dose often 46.1 µM), inactives show top-dose activity, positive = re-replication, usual class: activators | actives 2.9% (n = 350,000) | AID 624296; note: % of control where 0% means no effect; nearly all actives have a fitted effect of over 50% in size
a7 integrin act – integrin-mediated muscular dystrophy alleviation activation; Potency, µM (series often up to 38.3 µM), for the others: at the top dose activation, usual class: activators; AID 624291; alpha7betagal myoblasts, beta-gal FDG fluorescence, 48 h; actives 0.064% (n = 350,000);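 note: 100% = response of the positive control SU9516; nearly all actives have a fitted effect of over 60% in size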
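alpha7betagal+/- myoblasts (passage 13, 250/well) treated 48 h at 37C with compounds at 1:260 dilution of DMSO stock. Lysed, then beta-galactosidase activity read as FDG fluorescence (ex 480/em 540) after 30 min, with pre-read for autofluorescence.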
AT treatment – potential ataxia-telangiectasia treatments restoring KAP-1 phosphorylation. F2112 A-T fibroblasts, KAP-1 phosphorylation AlphaLISA; neocarzinostatin DNA damage 30 min before lysis. Potency, µM (series often up to 57.5 µM), without a hit: top-dose activation, hits mostly activators. actives 0.19% (n = 320,000); note: % of control where 0% means no effect; nearly all actives have a fitted effect of over 45% in size
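ATM-like activity read as KAP-1 phosphorylation via AlphaLISA donor/acceptor antibody pairs after lysis and 6 hr at 25C. Cells were ATM-null patient fibroblasts (F2112, hTERT), dosed 60 min, then exposed to the DSB inducer NCS for 30 min.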
SW480 rerep – induces DNA re-replication in SW480 colon adenocarcinoma cells; SW480 DNA re-replication, Hoechst DNA content imaging, 48 h; Potency, µM (doses to about 46.1 µM), for inactives: at the highest dose re-replication activation, usual class: activators; actives 1.8% (n = 340,000); AID 624297; note: % of control where 0% means no effect; nearly all actives have a fitted effect of over 55% in size
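250 cells/well; 23 nL cpd via pin tool; 48 hr, 37 C, 5% CO2; Hoechst 40 min; imager read of total nuclear intensity, ex 405/em 500-530 nm.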
* marks the source's active call; other numbers are inactive results. Calls come from the whole dose curve; as a rule, active = well fitted activation curve with a large enough effect; inconclusive = small, poorly fitted or top-dose-only effect; inactive = no such curve, though single readings can be large or run the other way. Potency is the fitted concentration of half-maximal effect.

How did Cc1cccc2cc(CN(CC3CCCO3)C(=O)c3ccco3)c3nnnn3c12 (stereo not drawn) do in these assays?
Mito fusion act: 2%; AT treatment: -5%

What do the screens show for `CCOC(=O)N(NC(=O)C(O)(c1ccccc1)c1ccccc1)c1ccccc1`?
Mito fusion act: 2%; MCF10A rerep: 4%; a7 integrin act: 24%; AT treatment: 1%; SW480 rerep: 2.9µM*

Results for COC(=O)[C@H]1C[C@@]2(O)CN(S(=O)(=O)c3ccc(C)cc3)C[C@@]2(OC(=O)NCc2ccco2)C[C@H]1C(=O)OC ?
a7 integrin act: 10%

What do the screens show for `CCOc1ccc(NC(=O)CCC(=O)c2ccc(Br)cc2)cc1`?
Mito fusion act: 1%; MCF10A rerep: 4%; a7 integrin act: -27%; AT treatment: 7%; SW480 rerep: 0.65µM*

Results for Cc1ccc(NC(=O)CCC(=O)NNC(=O)COc2ccc([N+](=O)[O-])cc2)c(C)c1 ?
Mito fusion act: -3%; MCF10A rerep: 1.6µM*; a7 integrin act: inconclusive; AT treatment: 2%; SW480 rerep: 2%

How did CCN(CC)C(=S)SCC(=O)c1ccccc1 do in these assays?
Mito fusion act: -4%; MCF10A rerep: 15%; a7 integrin act: 17%; AT treatment: 1%; SW480 rerep: inconclusive

Results for N#CC1=C(N)NC(=S)C(C(N)=O)C1c1ccccc1F (stereo not drawn) ?
Mito fusion act: 11%; MCF10A rerep: inconclusive; a7 integrin act: -52%; AT treatment: -9%; SW480 rerep: 21µM*

Results for N=c1c2c(-c3ccccc3)c(-c3ccccc3)oc2ncn1CCN1CCOCC1 ?
Mito fusion act: inconclusive; MCF10A rerep: 13%; a7 integrin act: 10%; AT treatment: 21%; SW480 rerep: -2%

Results for COc1ccc(SN=C2C(C)=CC(=O)C=C2C)cc1 ?
Mito fusion act: 10%; MCF10A rerep: 26µM*; a7 integrin act: -38%; AT treatment: -4%; SW480 rerep: inconclusive

How did Clc1ccc(N2N=C(c3cccs3)CC2c2ccco2)cc1 (stereo not drawn) do in these assays?
Mito fusion act: -12%; MCF10A rerep: 4.6µM*; a7 integrin act: 0%; AT treatment: 22µM*; SW480 rerep: inconclusive

What do the screens show for `CCCOc1ccc(C(=O)CCC(=O)OCC(=O)Nc2ccc(Oc3ccccc3)cc2)cc1`?
Mito fusion act: -4%; AT treatment: -1%

What do the screens show for `CCc1n[nH]c(=S)n1/N=C/c1c(O)ccc2ccccc12`?
Mito fusion act: -16%; MCF10A rerep: 9%; a7 integrin act: 0%; AT treatment: 1%; SW480 rerep: -3%

How did O=C(CCc1nnc2ccc(NCc3ccc(Cl)cc3)nn12)NC1CCCCC1 do in these assays?
Mito fusion act: 13%; MCF10A rerep: -1%; a7 integrin act: 27%; AT treatment: -3%; SW480 rerep: 21%

How did O=C(COc1cc(F)ccc1[N+](=O)[O-])NCCN1C(=O)CSC1=O do in these assays?
MCF10A rerep: 1%; a7 integrin act: -31%; AT treatment: -10%; SW480 rerep: -6%

Results for COc1ccc(NC(=O)c2nc(C)c(C3(C)CC(c4ccccc4)=NO3)s2)cc1 (stereo not drawn) ?
Mito fusion act: 5%; MCF10A rerep: 3.7µM*; a7 integrin act: -5%; AT treatment: 27%; SW480 rerep: 4.6µM*

Results for COc1cccc(CNC(=O)COC(=O)CCS(=O)(=O)c2ccc(C)cc2)c1 ?
Mito fusion act: 0%; MCF10A rerep: inconclusive; a7 integrin act: 0%; AT treatment: -3%; SW480 rerep: inconclusive

Results for Cc1nc(C(=O)Nc2ccccc2)sc1C1(C)CC(c2cccnc2)=NO1 (stereo not drawn) ?
Mito fusion act: -2%; MCF10A rerep: -1%; a7 integrin act: 0%; AT treatment: -26%; SW480 rerep: 1%

How did COc1cc(OC)c(NC2=CC(=O)C(=O)c3ccccc32)cc1Cl do in these assays?
Mito fusion act: -31%; MCF10A rerep: 17%; a7 integrin act: -13%; AT treatment: 3%; SW480 rerep: inconclusive

Results for CCOC(=O)c1cnc(-n2nc(C)cc2C)nc1NCc1ccccc1 ?
Mito fusion act: 28%; MCF10A rerep: 21µM*; a7 integrin act: 0%; AT treatment: 3%; SW480 rerep: inconclusive

How did N#C/C(=C(/O)c1ccc(Br)s1)c1nc2ccccc2[nH]1 do in these assays?
Mito fusion act: -1%; MCF10A rerep: 2.9µM*; a7 integrin act: -33%; AT treatment: 9%; SW480 rerep: 7.3µM*

How did CC(=O)c1cc(NC(=O)c2ccc(C)cc2)c(=O)oc1C do in these assays?
Mito fusion act: -7%; MCF10A rerep: inconclusive; a7 integrin act: 6%; AT treatment: -1%; SW480 rerep: inconclusive

What do the screens show for `CC(C)=CCN1CCNC(=O)C1CC(=O)NCc1nc(C)c(C)s1` (stereo not drawn)?
Mito fusion act: 2%; MCF10A rerep: 1%; a7 integrin act: -15%; AT treatment: 0%; SW480 rerep: 3%

What do the screens show for `COc1ccc2[nH]c3c(N4CCc5ccccc5C4)ncnc3c2c1`?
Mito fusion act: 1%; MCF10A rerep: 3.7µM*; a7 integrin act: inconclusive; AT treatment: -5%; SW480 rerep: inconclusive

How did COC(=O)C1=C(C)NC(C)=C(C(=O)OC)C1c1ccccc1OCc1c(C)no[n+]1[O-] do in these assays?
Mito fusion act: 8%; MCF10A rerep: inconclusive; a7 integrin act: 2.8µM*; AT treatment: 2%; SW480 rerep: 13%

Results for COc1ccc(O)c(/C=N/NC(=O)CCC(=O)Nc2cccc(C)c2)c1 ?
Mito fusion act: -29%; MCF10A rerep: inconclusive; a7 integrin act: -37%; AT treatment: -9%; SW480 rerep: 5.8µM*

What do the screens show for `COc1ccc(-c2cnnc(N/N=C/c3ccc(-c4ccc([N+](=O)[O-])cc4)o3)n2)cc1`?
Mito fusion act: 10%; MCF10A rerep: 1µM*; a7 integrin act: -38%; AT treatment: 5%; SW480 rerep: inconclusive

Results for CCCCCCCCOc1ccccc1C(=O)Nc1ccc(C(=O)OCC[N+](C)(CC)CC)cc1 ?
MCF10A rerep: 27µM*; SW480 rerep: -2%

Results for COc1ccc(C(=O)COC(=O)[C@@H](NS(=O)(=O)c2ccccc2)C(C)C)cc1 ?
MCF10A rerep: inconclusive; a7 integrin act: 21%; AT treatment: 8%; SW480 rerep: 12%
